# Compounds without any hit were thinned out: in the full panel of roughly 79,000, 15% have a hit. A number with no mark means an inactive call. Activity calls are given as the source filed them. No stated cut-off is given here; in the data, active means growth inhibition above about 70%; inactive means the rest.
# Assays:
# [1] = NCI Yeast Anticancer Drug Screen. Data for the rad50 strain (AID 155);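 further: 0% = growth of vehicle-only cultures of the same strain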; conditions: S. cerevisiae rad50 strain growth inhibition, hits give high values
# How it was run: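 Compounds were tested on a yeast strain with an engineered DNA damage repair alteration; the reported value is growth inhibition normalised to vehicle treatment.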
# [2] = NCI Yeast Anticancer Drug Screen. Data for the mec2-1 strain (AID 157); conditions: S. cerevisiae mec2-1 strain, hits give high values
# How it was run: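 Using mec2-1 yeast: add compound, measure growth, express inhibition versus vehicle-treated cultures.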
# [3] = NCI Yeast Anticancer Drug Screen. Data for the sgs1 mgt1 strain (AID 161);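 further: 0% = growth of cultures given vehicle only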; conditions: S. cerevisiae sgs1 mgt1 strain, hits give high values
# How it was run: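 Compounds are added to genetically altered yeast, and growth is compared with cultures given vehicle alone to give percent inhibition.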
# [4] = NCI Yeast Anticancer Drug Screen. Data for the cln2 rad14 strain (AID 165);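 further: 0% = growth equal to vehicle treated cultures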; conditions: S. cerevisiae cln2 rad14 strain, hits give high values
# How it was run: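 Yeast strain cln2 rad14, bearing defects in cell cycle control and DNA repair, serves as the test system; values reflect growth inhibition compared with vehicle.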
# [5] = NCI Yeast Anticancer Drug Screen. Data for the bub3 strain (AID 167); conditions: S. cerevisiae bub3 mutant strain, hits give high values
# How it was run: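 Growth of a checkpoint-deficient yeast mutant is measured after compound exposure. Values represent inhibition relative to vehicle.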
# [6] = NCI Yeast Anticancer Drug Screen. Data for the mlh1 rad18 strain (AID 175); conditions: S. cerevisiae mlh1 rad18 strain growth inhibition, hits give high values
# How it was run: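 Steps: expose repair-defective yeast to compound; measure growth; express inhibition against vehicle-treated controls.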
# [7] = at 5.0 µM (retest, dose inferred, filed as 0.5)
# [8] = at 50.0 µM (retest, dose inferred, filed as 5.0)
Structure (SMILES),"growth inhibition [1, 7]","growth inhibition [1, 8]",growth inhibition ([1]; at 50.0 µM),"growth inhibition [2, 7]","growth inhibition [2, 8]",growth inhibition ([2]; at 50.0 µM),"growth inhibition [3, 7]","growth inhibition [3, 8]",growth inhibition ([3]; at 50.0 µM),"growth inhibition [4, 7]","growth inhibition [4, 8]",growth inhibition ([4]; at 50.0 µM),"growth inhibition [5, 7]","growth inhibition [5, 8]",growth inhibition ([5]; at 50.0 µM),"growth inhibition [6, 7]","growth inhibition [6, 8]",growth inhibition ([6]; at 50.0 µM)
Cc1c2cnccc2c(C)c2c1c1ccccc1n2CCCN,22%,73% (active),91.7% (active),14%,33%,67.6%,5%,50%,77.3% (active),17%,32%,72.3% (active),29%,35%,84.6% (active),16%,58%,82.1% (active)
NC(=O)c1ccccc1C(=O)O,-6%,7%,12.9%,-5%,-2%,1.85%,0%,2%,-36.1%,2%,1%,36.9%,2%,9%,0.6%,-5%,5%,5.9%
O=S(=O)(Nc1nccs1)c1ccc(N=Cc2cn(Cc3ccccc3)c3ccccc23)cc1,3%,53%,82.3% (active),-3%,7%,36.4%,3%,57%,85.9% (active),9%,11%,27.4%,1%,8%,9.5%,5%,38%,52.4%
Cn1c(=O)cc2c3c(ccc(C(=O)O)c31)C(=O)c1ccccc1-2,40%,34%,80.2% (active),10%,50%,36.2%,2%,27%,45.1%,-8%,22%,16.5%,1%,62%,61.8%,12%,50%,51.7%
CCCCCCCCCCCCNC(=O)c1cc[n+](Cc2ccc(Cl)c(Cl)c2)cc1,99% (active),98% (active),99.3% (active),100% (active),97% (active),99.2% (active),100% (active),98% (active),99.1% (active),88% (active),98% (active),97.8% (active),98% (active),98% (active),98.8% (active),99% (active),99% (active),99% (active)
O=C(O)CSC(=S)N1CCCC1,-4%,5%,46%,2%,3%,-5.3%,-4%,4%,-14.5%,2%,2%,-40.7%,2%,-3%,-5.6%,-4%,8%,-15.8%
O=C(CC1Sc2ccccc2NC1=O)Nc1ccc([N+](=O)[O-])cc1[N+](=O)[O-] (configuration not stated),30%,81% (active),88% (active),25%,89% (active),93.3% (active),51%,98% (active),81.8% (active),34%,62%,28.9%,36%,97% (active),92% (active),51%,96% (active),86.9% (active)
CCCN(CCC)C(=O)c1nc(N)nc(-c2ccc(OC)cc2)c1-c1ccc(OC)cc1,9%,9%,-23.6%,-1%,-1%,-30.1%,-6%,-6%,29.4%,0%,0%,2.55%,-10%,-10%,-21.4%,-9%,-9%,-42%
Clc1ccc(C2=Nc3ccccc3SC(c3ccc(Cl)c(Cl)c3)C2)c(Cl)c1 (configuration not stated),16%,16%,64.2%,12%,12%,49.3%,1%,1%,63.3%,10%,10%,40.8%,9%,9%,70.4% (active),13%,13%,63.7%
O=C1c2cccc3cccc(c23)C1(Br)Br,36%,99% (active),68%,20%,99% (active),23.4%,45%,98% (active),70.8% (active),37%,95% (active),56.1%,26%,97% (active),55.6%,54%,99% (active),67.8%
C[C@H](CCC1=NCCN1)[C@H]1CC[C@H]2[C@@H]3CC[C@@H]4C[C@H](O)CC[C@]4(C)[C@H]3C[C@H](O)[C@]12C,93% (active),99% (active),91.3% (active),26%,76% (active),93.1% (active),39%,99% (active),90.2% (active),59%,99% (active),87.8% (active),-10%,99% (active),91.4% (active),32%,99% (active),91% (active)
COC1OC(CN=[N+]=[N-])C(OC(=O)c2ccccc2)C(OC(C)=O)C1OC(C)=O (configuration not stated),-3%,-3%,7.35%,-24%,23%,9.8%,-192%,-1%,18.1%,2%,-2%,0%,61%,73% (active),80% (active),13%,13%,18.2%
Cc1cc(Cc2ccccc2)ccc1O,0%,66%,51.2%,-6%,39%,96.4% (active),-1%,50%,55.8%,-5%,15%,57.5%,-11%,47%,81% (active),8%,60%,41%
CCOC(=O)NC(NNc1ccc([N+](=O)[O-])cc1[N+](=O)[O-])(C(F)(F)F)C(F)(F)F,1%,99% (active),97.3% (active),-3%,99% (active),98.2% (active),6%,99% (active),98.4% (active),21%,98% (active),98.7% (active),19%,97% (active),98% (active),4%,98% (active),98.5% (active)
CCNc1cc2c3c(c1)CCCN3CCC2,15%,40%,-15.7%,13%,27%,-20.7%,14%,18%,-1.15%,20%,24%,-46.1%,15%,30%,-17%,17%,51%,-10.7%
CN(C)CCC(=O)c1ccc2c(ccc3ccccc32)c1,5%,36%,69.7%,10%,83% (active),66.8%,8%,92% (active),90.5% (active),-3%,51%,-7.8%,6%,94% (active),84.7% (active),0%,90% (active),77.2% (active)
N#CSC#CCCC#CSC#N,52%,57%,92.5% (active),43%,55%,93.9% (active),100% (active),100% (active),94.2% (active),99% (active),99% (active),92.9% (active),100% (active),98% (active),92.4% (active),47%,46%,88.9% (active)
CCNC(=S)N/N=C(/C)c1cccc(/C(C)=N\NC(=S)NCC)n1,1%,12%,57.5%,10%,10%,38.4%,13%,24%,63.7%,8%,6%,19.1%,18%,38%,54.2%,12%,22%,37.7%
O=C(Nc1ccc(Cl)c(Cl)c1Cl)Oc1c(Cl)c(Cl)c(Cl)c(Cl)c1Cl,25%,97% (active),99.5% (active),36%,100% (active),99.6% (active),43%,99% (active),99.6% (active),13%,99% (active),99.2% (active),10%,99% (active),98.5% (active),20%,99% (active),99.5% (active)

# From PubChem BioAssay (NCI)
